The entries come from a sample that favours hits as a whole.
FECH block: blocks human mitochondrial ferrochelatase activity; P22830; purified FECH, Ni-mesoporphyrin absorbance 550 nm; calls only at 10 µM (by protocol); 20,000 tested, 3.3% active; AID 1671448;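 active = enzyme reaction rate more than 3 SD below the solvent-only control wells on the same plate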;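 note: lower slope than DMSO wells means FECH inhibition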
Target sequence (P22830 whole entry, looked up): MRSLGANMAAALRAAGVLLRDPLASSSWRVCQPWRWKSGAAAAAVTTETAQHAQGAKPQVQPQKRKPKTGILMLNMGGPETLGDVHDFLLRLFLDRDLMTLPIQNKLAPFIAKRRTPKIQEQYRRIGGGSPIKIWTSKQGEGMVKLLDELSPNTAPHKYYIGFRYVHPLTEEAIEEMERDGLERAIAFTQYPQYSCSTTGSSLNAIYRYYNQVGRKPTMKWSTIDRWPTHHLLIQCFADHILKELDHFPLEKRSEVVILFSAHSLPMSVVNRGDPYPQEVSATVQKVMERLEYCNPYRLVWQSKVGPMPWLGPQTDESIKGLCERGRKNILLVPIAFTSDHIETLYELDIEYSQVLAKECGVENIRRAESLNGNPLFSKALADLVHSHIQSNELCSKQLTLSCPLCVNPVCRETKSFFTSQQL
* = called active by the depositor; i = inactive; + = active, no number.

SMILES | FECH block
CCCc1ncncc1C(=O)NCC1(O)CCNC1 (stereo not given) | i
Cc1cccc(N2CCN(c3ncc(NS(=O)(=O)c4cc(C)cc(C)c4)cc3C(=O)O)CC2C)c1 (stereo not given) | i
Cc1nc(C(C)C)cc(N(C)Cc2ncccc2C)n1 | +
Cc1cc(C)n2nc(CN(c3ccc(F)cc3)S(C)(=O)=O)nc2n1 | i
CCc1ccccc1NCc1cc(=O)n2[nH]c(NCc3ccccc3Cl)nc2n1 | +
Cc1cccc(CN2CCCN(CC(=O)Nc3ccc(F)c(Cl)c3)S2(=O)=O)c1 | +
COCCCNC(=O)c1ccc(Cn2c(=O)c3cc(OC)c(OC)cc3n(CC(N)=O)c2=O)cc1 | i
Cc1cc(C)n2nc(CN(C(=O)c3ccccc3)c3ccc(Cl)cc3)nc2n1 | i
O=C(CCC(=O)N1CCc2cc(S(=O)(=O)NCc3ccccc3)ccc21)N1CCOCC1 | i
O=C(NC1CCCC1)c1nc[nH]c1C(=O)NCc1ccccc1 | i
O=C(CN1C(=O)c2ccccc2S1(=O)=O)NCc1ccc2c(c1)OCO2 | i
CN1C(=O)c2ccccc2Sc2cc(-c3noc(CNC(=O)c4ccccc4)n3)ccc21 | +
COc1cccc(Nc2nc(NCC(C)O)nc3c2cnn3-c2ccccc2)c1 (stereo not given) | i
CC(C)c1ccc(S(=O)(=O)N2CCN(Cc3nc4cccnc4n3-c3ccc(F)cc3)CC2)cc1 | i
Cc1ccc(C2=CC(c3ccc(C)cc3)n3nc(NC(=O)c4cccc(Cl)c4)nc3N2)cc1 (stereo not given) | +
CNC(=O)[C@@H]1C[C@@H](N)CN1C(=O)c1c(-c2ccccc2)ccnc1C | i
COc1ccccc1C(=O)Nc1ccccc1Sc1c(C)c(C)nc2ncnn12 | i
CCOc1ccccc1CN(CC)C(=O)c1ccc2nccn2c1 | i
COc1ccccc1CNC(=O)c1[nH]cnc1C(=O)NCC1CCCCC1 | +
COc1ccc(CC(=O)NCCn2c(-c3ccccc3)nc3cccnc32)c(Cl)c1 | i
CCCCOC(=O)c1ccc(NC(=O)CN2c3ccc(F)cc3-c3ccccc3S2(=O)=O)cc1 | +
Cc1ccc(CN2c3ccccc3-c3nc(SCC(=O)Nc4cc(Cl)ccc4C)ncc3S2(=O)=O)cc1 | i
O=C(Nc1ccccc1OCCCc1ccccc1)C1CCNCC1 | i
CCCNC(=O)N1CCC(n2cnc3cccnc32)CC1 | i
Cc1ccc(CNC(=O)c2[nH]cnc2C(=O)NC(C)C)o1 | i
SMILES | FECH block
Cc1cc(C)n2nc(CN(c3ccc(F)cc3)S(=O)(=O)c3ccc(Cl)cc3)nc2n1 | i
Cc1cc(C)n2nc(CN(c3ccc(F)cc3)S(=O)(=O)c3ccccc3)nc2n1 | i
Cc1ccc(N(Cc2nc3nc(C)c(Cl)c(C)n3n2)C(=O)c2ccc(F)cc2)cc1 | i
COc1cccc(Cn2c(=O)c3cnc(-c4ccc(Cl)cc4)nc3n(C)c2=O)c1 | i
Cc1nc(CN2CCN(C(=O)CSc3nnc(C)s3)CC2)no1 | i
Cc1ccc(N(Cc2nc3nc(C)cc(C)n3n2)C(=O)c2ccco2)cc1 | i
O=C(NC1CCCCC1)c1nc[nH]c1C(=O)NCc1ccccc1 | +
Cc1cc(NC(=O)CC2CCCCC2)n(-c2ncnc3c2cnn3-c2ccc(F)cc2)n1 | i
CCc1c(C)nc2ncnn2c1Sc1ccc(NC(=O)c2ccccc2Cl)cc1 | i
O=c1cc(CN2CCOC(CCCc3ccccc3)C2)[nH]c(=O)[nH]1 (stereo not given) | i
C=C(C)CN(CC)C(=O)c1ccc(Cn2cnnn2)cc1 | i
CCOc1ccccc1N(Cc1nc2nc(C)cc(=O)n2[nH]1)C(=O)c1ccccc1F | i
CCOc1ccc(N(Cc2nc3nc(C)cc(C)n3n2)C(=O)c2cccc(Cl)c2)cc1 | i
O=c1cc(CCc2nc(C3CC3)nn2-c2ccc3c(c2)OCCO3)o[nH]1 | i
O=C(NCCn1c(-c2ccncc2)nc2cccnc21)Nc1ccc(Br)cc1F | i
Cc1ccccc1CNC(=O)c1cccn1-c1nnc(N2CCCCC2)s1 | i
O=C(CCC(=O)N1CCc2cc(S(=O)(=O)N3CCOCC3)ccc21)N1CCOCC1 | i
CCN1C(=O)C2(c3ccccc31)C(C(=O)Nc1cc(C)cc(C)c1)CC1CSCN12 (stereo not given) | i
O=c1cc(CNc2cccc(C(F)(F)F)c2)nc2nc(NCc3ccc(F)cc3)[nH]n12 | i
CN(C)c1nc(Nc2ccc(Cl)cc2)c2cnn(-c3ccccc3)c2n1 | i
CCN(Cc1ccc(-c2nc3ccccc3n2C)o1)C1CCS(=O)(=O)C1 (stereo not given) | i
CCOc1ccc(Nc2nc(N3CCOCC3)nc3c2cnn3-c2ccccc2)cc1 | i
Cc1ccc2[nH]c3c(=O)n(CCC(=O)NCCc4ccc(S(N)(=O)=O)cc4)cnc3c2c1 | i
COc1ccc(S(=O)(=O)Nc2cnc(N3CC=C(c4ccccc4C)CC3)c(C(=O)O)c2)cc1 | i
CCN(CC)CCNc1nc(Nc2ccccc2C)c2cnn(-c3ccccc3)c2n1 | i
SMILES | FECH block
CCOc1ccccc1-c1nccn1Cc1cnc2c(c1)CCC2 | i
COc1ccc(C(=O)N2CCC3(CC2)CNC(=O)C3)c(C)c1 | i
Cc1cccc(-c2cc(N3CCN(S(=O)(=O)c4ccc(F)cc4)CC3)ncn2)c1 | i
O=C(c1cc(COc2ccccc2)[nH]n1)N1CCC(Nc2ncccn2)CC1 | i
CCOc1ccccc1NC(=O)CN1CCN(Cc2ccccc2C)S1(=O)=O | +
CC(C)c1cc(=O)n2[nH]c(CNc3ccc(Br)cc3)nc2n1 | +
COc1cc(Cl)c(C)cc1NC(=O)Cn1c(=O)c2cnc(-c3ccccc3)nc2n(C)c1=O | i
O=C(O)c1cccnc1CN1CCN(c2ccccc2-c2ccccc2)CC1 | i
Cc1ccc(Nc2cc(C)nc(Nc3ccc(NC(=O)c4cccs4)cc3)n2)cc1 | i
O=C(CN1CCCN(Cc2cccc(F)c2)S1(=O)=O)Nc1ccccc1 | i
COc1ccc(S(=O)(=O)NCCn2c(-c3ccc(C)cc3)nc3cccnc32)cc1 | i
CC(C)NC(=O)Cn1c(=O)n(CC2CCC(C(=O)NC(C)C)CC2)c(=O)c2sccc21 (stereo not given) | i
COc1cccc(-c2cc(N3CCN(S(=O)(=O)c4ccccc4)CC3)ncn2)c1 | +
O=S(=O)(NCCn1c(-c2ccccc2)nc2cccnc21)c1ccc(F)cc1 | i
COc1ccc(NC(=O)CSc2cc(N3CCCCC3)ncn2)cc1 | i
Cc1ccc(C(=O)Nc2nc3n(n2)C(c2ccc(Cl)cc2)C=C(c2ccc(C)cc2)N3)cc1 (stereo not given) | +
Cc1cnc(NCCN2CCCCCC2)nc1N(C)C | i
Cc1cccc(N(Cc2nc3nc(C)cc(C)n3n2)C(=O)c2ccco2)c1 | i
COc1ccc(OC)c(CNC(=O)Cn2c(=O)c3cnc(-c4ccccc4)nc3n(C)c2=O)c1 | i
COc1ccccc1CNC(=O)c1nc[nH]c1C(=O)NCc1ccccc1 | +
CCCCN(Cc1nc2nc(C)cc(C)n2n1)C(=O)c1ccc(Cl)cc1 | i
Cc1ccc(NCc2cc(=O)n3[nH]c(-c4ccc(C(C)(C)C)cc4)nc3n2)c(C)c1 | +
CC(CO)NC(=O)c1cc(COc2cccc(C(F)(F)F)c2)[nH]n1 (stereo not given) | i
COc1ccc(CNC(=O)CN2CCCN(Cc3ccccc3Cl)S2(=O)=O)cc1 | i
